Source: PubChem BioAssay AID1987 (The Scripps Research Institute Molecular Screening Center, 2009)
Several values for one entry are separate records, joined by “and”; a condition that tells them apart may be missing. Identical values can stand only once. Out of some 320,000 compounds screened, about 560 (0.17%) were called active. The sample holds actives, similar compounds and a random draw of the others, so the mix is not that of the screen.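 The calls were made as follows: active = inhibition above the campaign's mean inhibition across all tested compounds plus 3 SD (cut at about 9.5% in these data); inactive = the rest.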

The molecules below were run against Serine/threonine-protein phosphatase 5 (Homo sapiens) (UniProt P53041) (assay: PP5 phosphatase inhibitors, primary screen, biochemical, fluorescence (AID 1987;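 also: 0% = DMSO only and 100% = 100 µM cantharidin control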)). Conditions: purified PP5c, OMFP substrate fluorescence; at 6.7 µM; active compounds read high.
Serine/threonine-protein phosphatase 5 (Homo sapiens), sequence (P53041 whole entry, looked up): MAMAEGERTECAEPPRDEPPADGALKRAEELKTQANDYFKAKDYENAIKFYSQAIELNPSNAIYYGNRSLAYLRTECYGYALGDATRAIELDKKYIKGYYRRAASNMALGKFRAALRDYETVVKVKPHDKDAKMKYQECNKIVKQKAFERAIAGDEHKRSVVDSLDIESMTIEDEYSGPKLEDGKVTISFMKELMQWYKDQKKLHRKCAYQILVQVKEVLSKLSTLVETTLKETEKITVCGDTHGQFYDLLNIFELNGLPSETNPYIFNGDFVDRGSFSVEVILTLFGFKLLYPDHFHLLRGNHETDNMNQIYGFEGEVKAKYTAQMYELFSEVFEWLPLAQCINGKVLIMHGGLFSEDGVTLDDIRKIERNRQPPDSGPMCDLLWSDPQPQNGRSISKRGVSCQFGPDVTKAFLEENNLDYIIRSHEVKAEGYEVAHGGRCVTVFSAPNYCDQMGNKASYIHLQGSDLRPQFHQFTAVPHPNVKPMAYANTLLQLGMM

SMILES | inhibition
Cc1ccc(Nc2nc(N)nc(CSc3nnc(C)s3)n2)cc1 | 3.84% (inactive)
CCOC(=O)c1cnc(COc2ccccc2Cl)[nH]c1=O | -1.14% (inactive)
CN(C)c1nc(N)nc(CSc2ccccn2)n1 | 1.71% (inactive)
CCCCN(CCCC)CCCNC(=O)CN1C(=O)COc2ccc(S(=O)(=O)N3CCC(C)CC3)cc21 | -1.56% (inactive)
Nc1nnc(SCC(=O)OCc2ccc(Cl)c(Cl)c2)s1 | 1.15% (inactive)
CC(C)(C)C(=O)Nc1c(Br)c(C2CC2)nn1-c1ccccc1 | 0.27% (inactive)
COCCN1C=C2C(=O)C(C)(OC(=O)C3CCCC3)C(=O)C=C2C=C1c1ccsc1 (centres undefined) | 11.1% (active)
C[C@H]1[C@H]2c3nc4ccccc4n3C[C@H]1ON2C1CCCCC1 | -1.65% (inactive)
CC(C)Cn1cnc2c1c(=O)n(CC(=O)NN)c(=O)n2Cc1ccccc1 | 1.33% (inactive)
CC(C)OC(=O)c1sc2nc3c(cc2c1N)C(=O)CCC3 | -4.25% (inactive)
Cc1cc(Cl)ccc1OCCCC(=O)NCc1ccccn1 | 1.77% (inactive)
C=CCOc1ccc(/C=C/C(=O)OCC(=O)NCC2CCCO2)cc1 (centres undefined) | -0.48% (inactive)
CC1Cc2cc(/C(O)=C3\C(=O)C(=O)N(Cc4cccnc4)C3c3ccccc3F)ccc2O1 (centres undefined) | -0.96% (inactive)
Nc1ccc(C(=O)Nc2ccccc2N)cc1 | -0.77% (inactive)
Cn1c(=O)c2sccc2n(Cc2ccc(Br)cc2)c1=O | 3.16% (inactive)
CNc1nc(-c2ccccc2)cc(-c2ccccc2)n1 | 3.18% (inactive)
COc1ccc(C(=O)NCc2ccc(C)cc2)cc1S(=O)(=O)N1CCCC1 | -1.31% (inactive)
C=CCN1CCN(C(=O)CCCc2ccccc2)CC1 | 2.37% (inactive)
c1ccc(C[C@H]2CNCCN2CCC23CC4CC(CC(C4)C2)C3)cc1 | 1.23% (inactive)
O=C1C(C=NCC2CCCO2)=C(O)c2ccccc21 (centres undefined) | 2.92% (inactive)
Cc1nnc(SCc2cc(=O)[nH]c(N3CCN(Cc4ccccc4)CC3)n2)s1 | 1.51% (inactive)
CCC(=C/c1sc2ccc3ccccc3c2[n+]1C)/C=C1\Sc2ccc3ccccc3c2N1C | 13% (active)
CCOC(=O)c1sc(N(Cc2ccccc2)C(=O)CN2C(=O)CN(C)C2=O)nc1C | -1.26% (inactive)
Cc1ccc(Cn2c(C)c3cnn(CC(=O)NCc4ccccn4)c(=O)c3c2C)cc1 | -1.29% (inactive)
CNC(=S)NNC(=O)c1oc2nc(-c3ccccc3)cc(-c3ccco3)c2c1N | 15% (active)

SMILES | inhibition
CC(C)COC(=O)c1ccc(NC(=O)C2C3C=CC(C3)C2C(=O)O)cc1 (centres undefined) | 1.86% (inactive)
O=C(C1=C[C@H](C2CC2)C[C@H](OCc2ccc(CO)cc2)O1)N1CCN(Cc2ccccc2)CC1 | 1.72% (inactive)
CC(C)OC(=O)c1c(NC(=O)c2ccco2)sc2c1CCCC2 | 1.48% (inactive)
Oc1c(C(c2ccccn2)N2CCOCC2)ccc2cccnc12 (centres undefined) | 11.2% (active)
CN(C(=O)CN1C(=O)/C(=C/c2ccc(Cl)cc2)SC1=S)C1CCS(=O)(=O)C1 (centres undefined) | 2.22% (inactive)
COc1ccc(S(=O)(=O)N2CCN(C(=O)c3cc(C)oc3C)CC2)cc1 | 0.44% (inactive)
CC(C)c1ccc(/C=C/C(=O)NCCCN2CCOCC2)cc1 | 0.61% (inactive)
O=C(O)CCc1nc2cc(Cl)ccc2n(Cc2ccccc2)c1=O | -2.07% (inactive)
CCOC(=O)Nc1ccc2c(c1)N(C(=O)CN1CCN3CCCC3C1)c1ccccc1CC2 (centres undefined) | 10.7% (active)
COc1ccc(S(=O)(=O)NNC(=O)Nc2ccc(C)cc2)c(OC)c1 | 0.5% (inactive)
O=C(NCc1ccccc1)C1=C[C@@H](c2ccc(C(F)(F)F)cc2)C[C@@H](OCc2ccc(CO)cc2)O1 | 7.35% (inactive)
CN(CC(=O)NCc1ccc(Cl)cc1)S(=O)(=O)c1cccs1 | 3.27% (inactive)
CCn1nnc(NC(=O)c2cc(Cl)c(OC)c(Cl)c2)n1 | 0.92% (inactive)
Cc1ccc(C2=NN(C(=O)COc3ncnc4ccccc34)C(c3ccco3)C2)cc1 (centres undefined) | -1.05% (inactive)
Cc1nc(NC(CC(C)C)C(=O)O)c2nc(C)oc2n1 (centres undefined) | 11.7% (active)
Cn1cnnc1Sc1ccc(S(C)(=O)=O)cc1[N+](=O)[O-] | -0.46% (inactive)
C[C@@]12C(=O)N(c3cccc(Br)c3)C(=O)N1[C@H](c1ccc(Cl)cc1)[C@@H]1C(=O)N(C3CCCCC3)C(=O)[C@@H]12 | 9.7% (active)
CC1CCCC(C)N1C(=O)COC(=O)COc1ccccc1C#N (centres undefined) | -0.87% (inactive)
Cc1cccc(N(C(=O)c2csnn2)C(C(=O)NCc2ccccc2)c2ccncc2)c1 (centres undefined) | 1.82% (inactive)
O=C(NCc1cccc(Cl)c1)C1=CC=CN2CCS(=O)(=O)N=C12 | 0.61% (inactive)
O=C(CSc1ncnc2sccc12)N1CCN(C(=O)c2cccs2)CC1 | 0.16% (inactive)
O=C(NN1C(=O)C2C3C=CC(O3)C2C1=O)c1ccncc1 (centres undefined) | -0.72% (inactive)
CC(C)(C)c1cc[n+](-c2[nH]c(=O)sc2/C=N/N=C(\[O-])c2ccccc2)cc1 | -0.11% (inactive)
CN1CC(=O)N=C1N | 2.26% (inactive) and -0.51% (inactive)
COC(=O)c1ccccc1NC(=O)CSc1n[nH]c(-c2ccncc2)n1 | 2.98% (inactive)

SMILES | inhibition
COc1ccc(NC(=O)CCCC(=O)c2ccccc2)cc1 | 0.28% (inactive)
CCN(CC)c1nc(-c2ccccc2)cc(C(F)(F)F)c1C#N | 0.13% (inactive)
CCOC(=O)c1c(NC(=O)C2CCN(S(=O)(=O)c3ccc(Cl)cc3)CC2)sc2c1CCCC2 | 0.34% (inactive)
COc1cc(C(F)(F)F)c(C(=O)N(C)c2ccc(Cl)cc2)cn1 | 11.3% (active)
Cc1ccc(N2CC(C(=O)N3CCC4(CC3)CC(=O)c3ccccc3O4)CC2=O)cc1C (centres undefined) | -1.86% (inactive)
O=C(O)c1ccc(-n2cccc2)cc1O | 1.23% (inactive)
CCNC(=O)c1sccc1-n1cccc1 | 0.46% (inactive)
COc1ccc(OC)c(C(=O)c2ccc(Cl)cc2)c1 | 1.9% (inactive)
COc1ccc(Cl)cc1C(=O)Nc1ccc(N(C)C(C)=O)cc1 | 0.43% (inactive)
COc1cc(C(=O)Nn2c(O)c(C3=c4ccccc4=NC3=O)sc2=S)ccc1O | -1.88% (inactive)
COc1cc(OC)cc(-c2cc3nc(C4CCN(C(=O)OC(C)(C)C)CC4)cc(=O)n3[nH]2)c1 | -0.26% (inactive)
O=C(O)c1ccc(S(=O)(=O)N2CCC(Cc3ccccc3)CC2)cc1 | -3.11% (inactive)
CN(C)c1ccc(C(CC(=O)O)C(=O)O)cc1 (centres undefined) | 0.86% (inactive)
COCCOC1CCN(C(=O)c2ccc(OC)c(OC3CCN(C(C)C)CC3)c2)CC1 | 0.82% (inactive)
CCOC(=O)Nc1ccc2c(c1)N(C(=O)CCN1CCN(CCO)CC1)c1ccccc1CC2 | 2.46% (inactive)
Cc1ccc(S(=O)(=O)N(c2cccc(C)c2)C2CCS(=O)(=O)C2)cc1 (centres undefined) | 0.29% (inactive)
CCn1ccnc1CNC(=O)CC1C(=O)NCCN1CCCc1ccccc1 (centres undefined) | 0.82% (inactive)
CC(C)(C)n1nc2c(c1NC(=O)c1ccc(S(=O)(=O)N3CCCC3)cc1)CS(=O)C2 (centres undefined) | -2.2% (inactive)
Cc1c(CCC(=O)N[C@@H](CC(C)C)C(=O)O)c(=O)oc2c(C)c3oc4c(c3cc12)CCCC4 | -1.14% (inactive)
O=S1(=O)N=C(N(CCO)/N=C/c2ccccc2F)c2ccccc21 | -2.75% (inactive)
Cc1c(C)c2c(OCC(=O)N[C@@H](C(=O)O)c3ccccc3)cc3c(c2oc1=O)CCC(C)(C)O3 | 2.43% (inactive)
Cc1cccn2cc(-c3cccc(S(=O)(=O)N4CCCCC4)c3)nc12 | 0.22% (inactive)
O=C(CN(CC1CCCO1)C(=O)CNS(=O)(=O)c1ccc(Cl)cc1)NCc1ccccc1 (centres undefined) | -1.95% (inactive)
COCC1CCN(C(=O)c2ccc3oc(Cc4ccccc4)nc3c2)C1 (centres undefined) | 2.88% (inactive)
